The record followed here is publication PMC11006913.

Some targets named below: ALX4 (Homo sapiens, UniProt Q9H161 200-286, Q225E); SHOX (Homo sapiens, UniProt O15266 103-189, R173C); PITX2 (Homo sapiens, UniProt Q99697 72-157).
Holding throughout (assay): PBM; 200 nM protein, PBS
Common to all, as to conditions: dsDNA, one strand shown

The target of assay [1] is PRRX1 (Homo sapiens, UniProt P54821 80-166, F113S).
Assay [2] deals with ALX1 (Homo sapiens, UniProt Q15699 118-204, L144V).
Another assay addresses T1, PAX4 (Homo sapiens, UniProt O43316 9-242, R200Q).
T1 sequence: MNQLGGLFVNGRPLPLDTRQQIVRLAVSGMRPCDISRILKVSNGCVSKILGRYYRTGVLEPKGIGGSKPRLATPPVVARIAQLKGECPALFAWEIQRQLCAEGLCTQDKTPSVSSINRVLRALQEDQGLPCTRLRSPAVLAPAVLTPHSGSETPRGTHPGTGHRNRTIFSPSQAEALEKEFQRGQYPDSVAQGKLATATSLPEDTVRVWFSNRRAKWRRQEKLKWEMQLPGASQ

Assay [3] concerns the target ALX1 (Homo sapiens, UniProt Q15699 118-204, L144R).
Assay [4] deals with HESX1 (Homo sapiens, UniProt Q9UBX0 95-180, R109Q).
Sequence of HESX1 (Homo sapiens, UniProt Q9UBX0 95-180, R109Q) (Q9UBX0 95-180 R109Q): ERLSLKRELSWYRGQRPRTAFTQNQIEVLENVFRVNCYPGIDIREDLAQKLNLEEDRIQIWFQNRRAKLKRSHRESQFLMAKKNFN
The target in assay [5] is ALX3 (Homo sapiens, UniProt O95076 139-225, L168Q).
Sequence of ALX3 (Homo sapiens, UniProt O95076 139-225, L168Q) (O95076 139-225 L168Q): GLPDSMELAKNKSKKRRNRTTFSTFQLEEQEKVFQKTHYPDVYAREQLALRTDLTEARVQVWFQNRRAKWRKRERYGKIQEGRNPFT
In assay [6] the target is ALX3 (Homo sapiens, UniProt O95076 139-225, L168V).
Sequence of ALX3 (Homo sapiens, UniProt O95076 139-225, L168V) (O95076 139-225 L168V): as the sequence (O95076 139-225 L168Q) above, with Q30V counted along it
The target in assay [7] is ALX1 (Homo sapiens, UniProt Q15699 118-204).
Sequence of ALX1 (Homo sapiens, UniProt Q15699 118-204) (Q15699 118-204): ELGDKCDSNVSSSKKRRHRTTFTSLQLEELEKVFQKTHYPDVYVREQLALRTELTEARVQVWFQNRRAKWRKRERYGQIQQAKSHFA
The target in assay [8] is HOXB6 (Homo sapiens, UniProt P17509 132-218, K202E).
Sequence of HOXB6 (Homo sapiens, UniProt P17509 132-218, K202E) (P17509 132-218 K202E): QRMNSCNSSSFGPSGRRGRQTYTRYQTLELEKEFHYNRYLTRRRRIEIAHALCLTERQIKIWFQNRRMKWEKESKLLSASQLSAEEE
Assay [9] has as its target PRRX1 (Homo sapiens, UniProt P54821 80-166).
Assay [10] addresses HOXB6 (Homo sapiens, UniProt P17509 132-218).
Assay [11] concerns the target HESX1 (Homo sapiens, UniProt Q9UBX0 95-180, F115L).
In assay [12] the target is ALX3 (Homo sapiens, UniProt O95076 139-225, N203Q).
Sequence of ALX3 (Homo sapiens, UniProt O95076 139-225, N203Q) (O95076 139-225 N203Q): as the sequence (O95076 139-225 L168Q) above, with Q30L, N65Q counted along it
For assay [13], the target named is ALX3 (Homo sapiens, UniProt O95076 139-225).
Sequence of ALX3 (Homo sapiens, UniProt O95076 139-225) (O95076 139-225): as the sequence (O95076 139-225 L168Q) above, with Q30L counted along it
Assay [14] has as its target ALX3 (Homo sapiens, UniProt O95076 139-225, N203S).
In assay [15] the target is MSX2 (Homo sapiens, UniProt P35548 130-214, R199I).
Sequence of MSX2 (Homo sapiens, UniProt P35548 130-214, R199I) (P35548 130-214 R199I): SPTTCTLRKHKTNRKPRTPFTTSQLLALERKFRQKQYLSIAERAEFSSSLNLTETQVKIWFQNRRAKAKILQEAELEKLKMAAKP
In assay [16] the target is T2, NKX2-6 (Homo sapiens, UniProt A6NCS4 118-204).
T2 sequence: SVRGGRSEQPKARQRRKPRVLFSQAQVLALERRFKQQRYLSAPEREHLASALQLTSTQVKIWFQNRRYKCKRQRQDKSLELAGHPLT

In assay [17] the target is MSX2 (Homo sapiens, UniProt P35548 130-214).
Sequence of MSX2 (Homo sapiens, UniProt P35548 130-214) (P35548 130-214): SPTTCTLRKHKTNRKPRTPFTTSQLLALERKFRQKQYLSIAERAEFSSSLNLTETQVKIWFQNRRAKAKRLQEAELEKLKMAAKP
Assay [18] concerns the target T3, NKX2-6 (Homo sapiens, UniProt A6NCS4 118-204, F151L).
T3 sequence: T2 sequence with F34L

Assay [19] addresses MSX2 (Homo sapiens, UniProt P35548 130-214, F161Y).
Assay [20] addresses VAX1 (Homo sapiens, UniProt Q5SQQ9 86-172).
Assay [21] deals with VAX1 (Homo sapiens, UniProt Q5SQQ9 86-172, T142I).
Sequence of VAX1 (Homo sapiens, UniProt Q5SQQ9 86-172, T142I) (Q5SQQ9 86-172 T142I): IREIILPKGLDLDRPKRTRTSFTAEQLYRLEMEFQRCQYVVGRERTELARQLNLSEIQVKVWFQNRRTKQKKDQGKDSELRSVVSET
The target of assay [22] is VAX1 (Homo sapiens, UniProt Q5SQQ9 86-172, K157R).
Sequence of VAX1 (Homo sapiens, UniProt Q5SQQ9 86-172, K157R) (Q5SQQ9 86-172 K157R): as the sequence (Q5SQQ9 86-172 T142I) above, with I57T, K72R counted along it

Positions count from the first letter of the chain named.

Sequence of PRRX1 (Homo sapiens, UniProt P54821 80-166) (P54821 80-166): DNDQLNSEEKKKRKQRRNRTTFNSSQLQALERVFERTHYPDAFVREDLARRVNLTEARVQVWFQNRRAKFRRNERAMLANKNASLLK
Sequence of PRRX1 (Homo sapiens, UniProt P54821 80-166, F113S) (P54821 80-166 F113S): as the sequence (P54821 80-166) above, with F34S counted along it
Sequence of ALX3 (Homo sapiens, UniProt O95076 139-225, N203S) (O95076 139-225 N203S): as the sequence (O95076 139-225 L168Q) above, with Q30L, N65S counted along it
Sequence of ALX1 (Homo sapiens, UniProt Q15699 118-204, L144V) (Q15699 118-204 L144V): as the sequence (Q15699 118-204) above, with L27V counted along it
Sequence of ALX1 (Homo sapiens, UniProt Q15699 118-204, L144R) (Q15699 118-204 L144R): as the sequence (Q15699 118-204) above, with L27R counted along it
Sequence of SHOX (O15266 103-189 R173C): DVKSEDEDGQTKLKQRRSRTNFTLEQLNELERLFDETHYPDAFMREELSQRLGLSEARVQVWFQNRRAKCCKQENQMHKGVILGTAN
Sequence of MSX2 (Homo sapiens, UniProt P35548 130-214, F161Y) (P35548 130-214 F161Y): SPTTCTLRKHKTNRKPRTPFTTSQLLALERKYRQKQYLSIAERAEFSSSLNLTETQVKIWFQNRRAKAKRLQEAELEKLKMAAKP
Sequence of ALX4 (Q9H161 200-286 Q225E): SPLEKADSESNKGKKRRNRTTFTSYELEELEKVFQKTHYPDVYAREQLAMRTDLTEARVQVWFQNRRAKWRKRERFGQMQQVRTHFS
Sequence of VAX1 (Homo sapiens, UniProt Q5SQQ9 86-172) (Q5SQQ9 86-172): as the sequence (Q5SQQ9 86-172 T142I) above, with I57T counted along it
Sequence of HESX1 (Homo sapiens, UniProt Q9UBX0 95-180, F115L) (Q9UBX0 95-180 F115L): as the sequence (Q9UBX0 95-180 R109Q) above, with Q15R, F21L counted along it
Sequence of HOXB6 (Homo sapiens, UniProt P17509 132-218) (P17509 132-218): as the sequence (P17509 132-218 K202E) above, with E71K counted along it

Take AATTAAAC: the binding signal is 11.1 upbm affinity estimate (log intensity, higher = more binding, comparable within an allelic series) with PRRX1 [1]; 12.8 upbm affinity estimate (log intensity, higher = more binding, comparable within an allelic series) with ALX4; 11.3 upbm affinity estimate (log intensity, higher = more binding, comparable within an allelic series) with ALX1 [2]; 11.8 upbm affinity estimate (log intensity, higher = more binding, comparable within an allelic series) with PAX4; 9.29 upbm affinity estimate (log intensity, higher = more binding, comparable within an allelic series) in the assay with SHOX; 11 upbm affinity estimate (log intensity, higher = more binding, comparable within an allelic series) with ALX1 [3]. The binding signal with HESX1 [4] is 8.69 upbm affinity estimate (log intensity, higher = more binding, comparable within an allelic series); in the assay with ALX3 [5] it was 10.2 upbm affinity estimate (log intensity, higher = more binding, comparable within an allelic series); with ALX3 [6] it was 9.91 upbm affinity estimate (log intensity, higher = more binding, comparable within an allelic series); with ALX1 [7], 12 upbm affinity estimate (log intensity, higher = more binding, comparable within an allelic series).
On to GTCCCCAC, for which the binding signal with PRRX1 [1] is 9.29 upbm affinity estimate (log intensity, higher = more binding, comparable within an allelic series); with HOXB6 [8], 9.01 upbm affinity estimate (log intensity, higher = more binding, comparable within an allelic series); in the assay with PRRX1 [9] it was 9.35 upbm affinity estimate (log intensity, higher = more binding, comparable within an allelic series); with HOXB6 [10], 9.13 upbm affinity estimate (log intensity, higher = more binding, comparable within an allelic series).
Regarding AAATAATT, the binding signal with PRRX1 [1] is 11.1 upbm affinity estimate (log intensity, higher = more binding, comparable within an allelic series); in the assay with HOXB6 [8], 9.97 upbm affinity estimate (log intensity, higher = more binding, comparable within an allelic series); with HESX1 [11], 7.74 upbm affinity estimate (log intensity, higher = more binding, comparable within an allelic series).
ACCGAGGG: the binding signal was 8.94 upbm affinity estimate (log intensity, higher = more binding, comparable within an allelic series) with PRRX1 [1]; 6.46 upbm affinity estimate (log intensity, higher = more binding, comparable within an allelic series) with ALX1 [2]; 7.64 upbm affinity estimate (log intensity, higher = more binding, comparable within an allelic series) with ALX3 [12]; 6.47 upbm affinity estimate (log intensity, higher = more binding, comparable within an allelic series) with ALX1 [3]; 7.78 upbm affinity estimate (log intensity, higher = more binding, comparable within an allelic series) in the assay with ALX3 [13]; 7.65 upbm affinity estimate (log intensity, higher = more binding, comparable within an allelic series) in the assay with ALX3 [5]. For the same sequence, the binding signal in the assay with ALX3 [6] is 7.64 upbm affinity estimate (log intensity, higher = more binding, comparable within an allelic series); with ALX1 [7] it was 6.38 upbm affinity estimate (log intensity, higher = more binding, comparable within an allelic series); with ALX3 [14], 7.63 upbm affinity estimate (log intensity, higher = more binding, comparable within an allelic series); with PRRX1 [9] it was 9.32 upbm affinity estimate (log intensity, higher = more binding, comparable within an allelic series).
In the case of ACGCCCCG, the binding signal in the assay with PRRX1 [1] is 9.23 upbm affinity estimate (log intensity, higher = more binding, comparable within an allelic series); with MSX2 [15], 9.45 upbm affinity estimate (log intensity, higher = more binding, comparable within an allelic series); with ALX3 [12], 7.74 upbm affinity estimate (log intensity, higher = more binding, comparable within an allelic series); in the assay with NKX2-6 [16] it was 9.2 upbm affinity estimate (log intensity, higher = more binding, comparable within an allelic series); in the assay with MSX2 [17] it was 9.36 upbm affinity estimate (log intensity, higher = more binding, comparable within an allelic series); with ALX3 [13], 7.57 upbm affinity estimate (log intensity, higher = more binding, comparable within an allelic series). For the same sequence, the binding signal with ALX3 [5] was 7.68 upbm affinity estimate (log intensity, higher = more binding, comparable within an allelic series); in the assay with NKX2-6 [18] it was 9.33 upbm affinity estimate (log intensity, higher = more binding, comparable within an allelic series); with ALX3 [6], 7.67 upbm affinity estimate (log intensity, higher = more binding, comparable within an allelic series); with MSX2 [19] it was 9.41 upbm affinity estimate (log intensity, higher = more binding, comparable within an allelic series); with ALX3 [14], 7.73 upbm affinity estimate (log intensity, higher = more binding, comparable within an allelic series); with PRRX1 [9], 9.08 upbm affinity estimate (log intensity, higher = more binding, comparable within an allelic series).
With CCATGACG, the binding signal was 9.32 upbm affinity estimate (log intensity, higher = more binding, comparable within an allelic series) with PRRX1 [1] and 9.37 upbm affinity estimate (log intensity, higher = more binding, comparable within an allelic series) in the assay with PRRX1 [9].
Regarding CCGTGTCC, the binding signal in the assay with PRRX1 [1] is 9.3 upbm affinity estimate (log intensity, higher = more binding, comparable within an allelic series); in the assay with VAX1 [20] it was 6.98 upbm affinity estimate (log intensity, higher = more binding, comparable within an allelic series); with VAX1 [21] it was 7.18 upbm affinity estimate (log intensity, higher = more binding, comparable within an allelic series); with PRRX1 [9], 9.13 upbm affinity estimate (log intensity, higher = more binding, comparable within an allelic series); in the assay with VAX1 [22], 6.99 upbm affinity estimate (log intensity, higher = more binding, comparable within an allelic series).
As to CGGAACCG, the binding signal is 9.35 upbm affinity estimate (log intensity, higher = more binding, comparable within an allelic series) in the assay with PRRX1 [1]; 7.68 upbm affinity estimate (log intensity, higher = more binding, comparable within an allelic series) with PITX2; 9.26 upbm affinity estimate (log intensity, higher = more binding, comparable within an allelic series) with PRRX1 [9].
